Out of some 52,000 compounds screened, about 4,300 (8.3%) were called active. The entries come from a sample that favours actives as a whole. Values without a mark were called inactive. Cut-off read from the data, not from the text of the source: active = survival mostly below about 52% (no sharp cut-off); inactive = mostly above about 56%.

For this assay, the system named is DeltatarO mutant. Description: growth inhibition of S. aureus wild type versus tarO mutant, primary screen, teichoic acid synthesis inhibitors, RN4220, OD600 (AID 463173). To be noted: OD600, 18 h, hits give low values, screened at 18.75 µg/mL (by protocol).
As for `Cc1cc(C)c(NC(=O)C(C)n2nc(C)c3sc4ccccc4c3c2=O)c(C)c1` (stereo not drawn), the survival is 60%. On to `CC(=O)Nc1cccc(-c2nnc(SCC(=O)c3ccc([N+](=O)[O-])cc3)o2)c1`, for which the survival was 130%. In the case of `COc1ccccc1N1CCN(c2ncnc3c2c(-c2ccccc2)cn3-c2cccc(C)c2)CC1`, the survival is 70%. As to `CCOC(=O)c1[nH]c2ccccc2c1NC(=O)c1ccccc1F`, the survival was 53%. In the case of `CN(C)c1ccc(NC(=O)CSC2=Nc3ccccc3C3=NC(CCC(=O)NCc4cccs4)C(=O)N23)cc1` (stereo not drawn), the survival was 75%. On to `CCc1cccc(C)c1NC(=O)Cn1cc2c(n1)CCCC2`, for which the survival was 99%. Regarding `CCOC(=O)c1cnc2ccc(OCC)cc2c1Nc1cc(Cl)c(OC)cc1OC`, the survival was 51% (active). Take `COc1ccc(CNC(=O)Cc2c(C)c3cc4c(C)coc4c(C)c3oc2=O)cc1OC`: the survival was 67%.

Regarding `COc1ccc(-c2noc(-c3ccc(N4CCOCC4)c([N+](=O)[O-])c3)n2)cc1`, the survival was 46%. The same measure for `CC(C(=O)Nc1cccc(N)c1)n1nnc2ccccc21` (stereo not drawn): 65%. For `Cc1ccc(C)c(Nc2nn3c(=O)c4ccc(C(=O)NCc5ccccc5)cc4nc3s2)c1`, the survival is 55%. For `COc1cc(CNCCSc2nnnn2C)ccc1OCc1ccc(F)cc1` the value was 122%. Consider `COc1ccc(-c2cc(C(=O)NCc3ccccc3)c3c(-c4ccccc4)[nH]nc3n2)cc1`, for which the survival is 93%.

For the compound `CCn1c(=O)c2cc(C(=O)N(C)c3cc(C)ccc3C)sc2c2ccccc21`, the survival was 105%. `CCOc1c(Cl)cc(CNc2ccc3[nH]c(=O)[nH]c3c2)cc1OC`: the survival is 95%. `CC(=O)c1ccc(NC(=O)Nc2ccc3snnc3c2)cc1`: the survival was 50%. Turning to `O=c1c2cc3c(cc2nc2sc(Nc4cccc([N+](=O)[O-])c4)nn12)OCO3`, the survival was 123%.

In the case of `Cc1ccc(OCCSc2nc(-c3ccccc3C)nc3cc(=O)[nH]n23)cc1Cl`, the survival was 106%. On to `CCOC(=O)Cn1c(=O)n(CC2CCCO2)c2nc(-c3ccccc3)nc(C(N)=O)c21` (stereo not drawn), for which the survival was 84%. Consider `Cc1ccc(-c2noc(CNC(=O)c3ccc(C)c(Cl)c3)n2)cc1`, for which the survival is 49%. On to `COc1ccccc1CNC(=O)C(C)n1ccc2cc(S(=O)(=O)N3CCCC3)ccc21` (stereo not drawn), for which the survival was 81%. For the compound `O=C(Nc1ccc2oc(-c3cccnc3)nc2c1)c1cccc(Br)c1`, the survival is 62%. The same measure for `CC(C)c1ccc(C2Sc3ccccc3NC3=C2C(=O)c2ccccc23)cc1` (stereo not drawn): 85%. In the case of `Cc1ccc(NS(=O)(=O)c2ccc3c(c2)NC(=O)C(C)C(=O)N3)cc1F` (stereo not drawn), the survival was 69%. `O=C1CN(C(=O)c2ccc(S(=O)(=O)N3CCCCC3)cc2)C(c2ccc(F)cc2)c2cc(Br)ccc2N1` (stereo not drawn): the survival was 77%. With `COc1ccc(Cn2ccc3nc(C)c(C(=O)N4CCN(c5ccccc5F)CC4)cc3c2=O)cc1`, the survival is 63%. Consider `CCCCC(=O)Oc1ccc2oc(-c3ccc(OC)cc3)cc(=O)c2c1`, for which the survival was 30% (active). In the case of `CCOc1ccc(-n2c(=O)c3c(C)c(C(=O)N(C)C)sc3n(Cc3cc(C)ccc3C)c2=O)cc1`, the survival was 0% (active). With `CN(C)c1ccc(CNC(=O)c2cnc3sc(N4CCOCC4)nn3c2=O)cc1`, the survival is 85%.

For `Cc1ccc(-n2nnnc2CNC(=O)c2ccc(F)cc2)cc1C`, the survival was 106%. Turning to `C(=N\N1CCN(c2ccccn2)CC1)/c1ccco1`, the survival was 100%. The same measure for `COc1cccc(CNS(=O)(=O)c2cc(Br)cc3c2N(C(C)=O)C(C)C3)c1` (stereo not drawn): 128%; for `CN(C)C(=O)c1c(NC(=O)c2ccccc2F)sc2c1CCCC2`: 76%; for `COCC[N+]1(C)CCCCC1`: 84%. For `COc1ccc(-n2nnc(-c3nsc(NC(=O)c4cccc(C)c4)n3)c2C)cc1OC` the value was 88%; for `CC(C)Nc1nc(NC(N)=O)nc(NC(C)C)n1`, 104%; for `COc1ccccc1C(=O)NC(=O)Nc1ccc(-n2nc(C(F)(F)F)cc2C(F)(F)F)cc1`, 59%. In the case of `COc1cccc(CN(Cc2ccco2)C(c2ccc(OC)c(OC)c2)c2nnnn2Cc2ccccc2)c1` (stereo not drawn), the survival is 67%. For `Cc1ccc(Cl)cc1Nc1nn2c(=O)c3ccc(C(=O)N4CCCC(C)C4)cc3nc2s1` (stereo not drawn) the value was 73%; for `Cc1ccc(Cn2c(CNC(=O)c3cccc(C)c3)nc3ccccc32)cc1`, 96%; for `CCOC(=O)c1ccc(NC(=O)Cn2c(=O)cc(C)c3c(C)nn(-c4ccc(CC)cc4)c32)cc1`, 71%. Consider `CCOc1ccccc1NC(=O)CSc1nnc2[nH]c(=O)cc(-c3ccccc3)n12`, for which the survival was 98%. As for `CCOc1cc(C(=O)Nc2ccc(-c3nc4cc(Cl)ccc4o3)cc2)cc(OCC)c1OCC`, the survival is 67%. For `COc1cc(NC(=O)c2sc3nc4n(c(=O)c3c2C)CCCCC4)cc(OC)c1OC`, the survival is 42% (active).

Take `CCc1cc(=O)oc2c(C)c3c(cc12)CN(CCc1ccccc1OC)CO3`: the survival was 51%. Consider `O=C(CSc1nc(=O)n(Cc2ccncc2)c2c1CCC2)Nc1ccc(F)cc1F`, for which the survival was 78%.

Turning to `CCc1ccc(-c2cn3c(n2)sc2cc(C(=O)NCCC4=CCCCC4)ccc23)cc1`, the survival is 70%. On to `CCn1c(C(=O)NCc2ccccc2Br)cc2oc3ccccc3c21`, for which the survival is 48%. The same measure for `COc1cc(NC(=O)c2cc3cc4ccc(C)cc4nc3o2)cc(OC)c1OC`: 89%; for `CCn1nc(C)c2c(-c3ccccc3)cc(=O)n(C(C)C(=O)NCCC(C)C)c21` (stereo not drawn): 99%.

Consider `CCOc1ccc(-n2c(SCC(=O)Nc3ccccc3OC)nc3c(oc4ccccc43)c2=O)cc1`, for which the survival is 69%.

For `Cc1ccc(-c2nc3c(cnn3-c3ccccc3)c(=O)n2-c2ccc(Cl)cc2)cc1`, the survival is 44% (active). Take `Cc1ccccc1Nc1c(-c2ccco2)nc2c(C)cccn12`: the survival is 25% (active). With `COc1ccccc1CNC(=O)c1ccc2c(c1)CCN2S(=O)(=O)c1ccc(Cl)cc1`, the survival was 82%. Regarding `O=C(Cn1nc(-c2ccc(Cl)cc2)c2ccccc2c1=O)Nc1cccc(C(F)(F)F)c1`, the survival was 34% (active). For `COc1cccc2cc(C(=O)NCCc3c(C)[nH]c4ccc(F)cc34)c(=O)oc12` the value was 53%; for `COc1cccc(NC(=O)c2sc3nc(C)c(C(=O)Nc4ccc(C)cc4C)c(-c4ccco4)c3c2N)c1`, 79%; for `COc1ccc(-n2cc(-c3ccc4c(c3)OCO4)n(CC(=O)Nc3cc(Cl)ccc3C)c2=O)cc1`, 73%. Take `COc1ccc(OCC(=O)NCC(c2ccc(OC)cc2)N2CCCCC2)cc1` (stereo not drawn): the survival was 79%.

With `CCOc1ccccc1C(=O)N1CCN(CCc2ccccn2)CC1`, the survival is 67% (active). On to `CCCCN(CC)C(=O)CCCn1c(=O)c2cccn2c2ccccc21`, for which the survival was 49% (active). Regarding `CCOc1ccc(CNC(=O)c2ccc3c(c2)sc2nc(-c4ccccc4)cn23)cc1`, the survival was 74%.

With `CCc1cccc(NC(=O)Cn2nc(-c3cc(C)ccc3C)ccc2=O)c1`, the survival is 34% (active). For the compound `O=C(C1CC1)N1CCc2cc(Br)cc(S(=O)(=O)Nc3ccc(F)c(F)c3)c21`, the survival was 110%. Consider `CCCN1CC=C2C(C#N)=C(N)C(C#N)(C#N)C(c3ccc(OCC(N)=O)cc3)C2C1` (stereo not drawn), for which the survival is 81%. As to `COc1cccc(CNC(=O)COCc2cc(-c3ccc4c(c3)OCO4)on2)c1`, the survival is 37% (active). In the case of `Cc1cc(C(C)(C)C)oc1C(=O)N(CC(=O)NC1CCCC1)c1ccc(F)cc1`, the survival is 77%.

As for `COc1ccc(OC)c(NC(=O)Cn2c(=O)n(Cc3nc(C)no3)c(=O)c3ccccc32)c1`, the survival is 90%. Regarding `Cn1c(C=Nc2ccc(Cl)cc2)nc2ccccc21`, the survival is 83%.

For `CCOC(=O)c1cc(S(=O)(=O)N2CCN(c3ccccc3F)CC2)[nH]n1`, the survival was -5% (active). Regarding `CCOc1ccc(-n2c(=O)c3c4c(sc3n(Cc3cc(=O)n5cc(Cl)ccc5n3)c2=O)CCC4)cc1`, the survival is 64% (active). The same measure for `COC(=O)c1ccc2c(=O)n(CCCCCC(=O)NCCc3ccccc3)c(=O)[nH]c2c1`: 79%. For the compound `CN(Cc1ccccc1)c1ccc(-c2nc(-c3ccccn3)no2)cc1[N+](=O)[O-]`, the survival is 34% (active). As for `CC1CCN(C(=O)CSc2nc(-c3ccc(F)cc3)cc(C(F)(F)F)n2)CC1`, the survival is 37% (active). For `CCOC(=O)c1cc2c(=O)n3ccccc3nc2n(CC(C)C)c1=NC(=O)c1cc2ccccc2o1` the value was 59%. For the compound `Cc1cc(Cl)ccc1NC(=O)C(=O)NCc1ccco1`, the survival was 135%. For `Brc1cccc(-c2nnn3c2nc(NC2CCCCC2)c2ccccc23)c1`, the survival was 64%. The same measure for `O=C(OCc1ccccc1Cl)c1ccc(-c2nnn(Cc3ccccc3)n2)cc1`: 52%; for `CCc1cccc(NC(=O)c2cc(-c3ccccc3)n[nH]2)c1`: 90%. `CCOC(=O)C1CCN(C(=O)Cn2ncc3c([nH]c4ccc(C)cc43)c2=O)CC1`: the survival was 72%.

As to `CC(C)OCCCn1c(SCC(=O)c2ccccc2)nc2c(sc3ccccc32)c1=O`, the survival is 88%. For `Cc1ccc2oc(C(=O)N3CCC(c4nc5ccccc5s4)CC3)c(C)c2c1` the value was 52%; for `Cc1cn2c(=O)cc(COc3ccc(Cl)cc3)nc2s1`, 53%. As to `Cc1ccc(-c2nc3c(C)cccn3c2Nc2ccccc2C)s1`, the survival is 0% (active). For the compound `COc1cccc(C(=O)Nc2cccc(C(=O)OCc3cc(=O)n4c(C)csc4n3)c2)c1`, the survival was 128%. As to `O=C(c1ccccc1Cl)N1CCC(c2nc3ccccc3s2)CC1`, the survival is 57%.

For `CC(=O)Nc1nonc1-c1nnc(SCC(=O)Nc2cc(C)ccc2C)n1-c1ccccc1`, the survival is 104%. Turning to `O=c1sc2ccccc2n1CCc1ccccc1`, the survival is 104%.

Values taken from PubChem BioAssay AID463173 (ICCB-Longwood Screening Facility, Harvard Medical School, 2010).
